According to paper PMC12529666, “Dysregulation of AGO2-miRNA dynamics underlies the AGO2-associated Lessel–Kreienkamp syndrome”:

B1: ATACTCCA (ssRNA)
RNA 1: GAGUUCUACAGUCCGACGAUCCCAACAUACUCCACACCUGGAAUUCUCGGGUGCCAA
RNA 2: UGGAGUGUGACAAUGGUGUUUG
DNA 1: GATCGTCGGACTGTAGAACTC
DNA 2: TTGGCACCCGAGAATTCCA
modifications: constant regions annealed to DNA blockers; guide miR-122 5' phosphate
B2: GTGCCCCA (ssRNA)
RNA 1: GAGUUCUACAGUCCGACGAUCCCAACGUGCCCCACACCUGGAAUUCUCGGGUGCCAA
RNA 2: UGGAGUGUGACAAUGGUGUUUG
DNA 1: GATCGTCGGACTGTAGAACTC
DNA 2: TTGGCACCCGAGAATTCCA
modifications: constant regions annealed to DNA blockers; guide miR-122 5' phosphate
B3: GTGCCTCA (ssRNA)
RNA 1: GAGUUCUACAGUCCGACGAUCCCAACGUGCCUCACACCUGGAAUUCUCGGGUGCCAA
RNA 2: UGGAGUGUGACAAUGGUGUUUG
DNA 1: GATCGTCGGACTGTAGAACTC
DNA 2: TTGGCACCCGAGAATTCCA
modifications: constant regions annealed to DNA blockers; guide miR-122 5' phosphate
B4: GTGTCTCA (ssRNA)
RNA 1: GAGUUCUACAGUCCGACGAUCCCAACGUGUCUCACACCUGGAAUUCUCGGGUGCCAA
RNA 2: UGGAGUGUGACAAUGGUGUUUG
DNA 1: GATCGTCGGACTGTAGAACTC
DNA 2: TTGGCACCCGAGAATTCCA
modifications: constant regions annealed to DNA blockers; guide miR-122 5' phosphate
B5: ACGCTCTG (ssRNA)
RNA 1: GAGUUCUACAGUCCGACGAUCCCAACACGCUCUGCACCUGGAAUUCUCGGGUGCCAA
RNA 2: UGGAGUGUGACAAUGGUGUUUG
DNA 1: GATCGTCGGACTGTAGAACTC
DNA 2: TTGGCACCCGAGAATTCCA
modifications: constant regions annealed to DNA blockers; guide miR-122 5' phosphate
B6: GCGCCCCG (ssRNA)
RNA 1: GAGUUCUACAGUCCGACGAUCCCAACGCGCCCCGCACCUGGAAUUCUCGGGUGCCAA
RNA 2: UGGAGUGUGACAAUGGUGUUUG
DNA 1: GATCGTCGGACTGTAGAACTC
DNA 2: TTGGCACCCGAGAATTCCA
modifications: constant regions annealed to DNA blockers; guide miR-122 5' phosphate
B7: GTGCTCTG (ssRNA)
RNA 1: GAGUUCUACAGUCCGACGAUCCCAACGUGCUCUGCACCUGGAAUUCUCGGGUGCCAA
RNA 2: UGGAGUGUGACAAUGGUGUUUG
DNA 1: GATCGTCGGACTGTAGAACTC
DNA 2: TTGGCACCCGAGAATTCCA
modifications: constant regions annealed to DNA blockers; guide miR-122 5' phosphate
B8: ACACTCTG (ssRNA)
RNA 1: GAGUUCUACAGUCCGACGAUCCCAACACACUCUGCACCUGGAAUUCUCGGGUGCCAA
RNA 2: UGGAGUGUGACAAUGGUGUUUG
DNA 1: GATCGTCGGACTGTAGAACTC
DNA 2: TTGGCACCCGAGAATTCCA
modifications: constant regions annealed to DNA blockers; guide miR-122 5' phosphate
B9: ACGTCTTA (ssRNA)
RNA 1: GAGUUCUACAGUCCGACGAUCCCAACACGUCUUACACCUGGAAUUCUCGGGUGCCAA
RNA 2: UGGAGUGUGACAAUGGUGUUUG
DNA 1: GATCGTCGGACTGTAGAACTC
DNA 2: TTGGCACCCGAGAATTCCA
modifications: constant regions annealed to DNA blockers; guide miR-122 5' phosphate
B10: GCGCTTCA (ssRNA)
RNA 1: GAGUUCUACAGUCCGACGAUCCCAACGCGCUUCACACCUGGAAUUCUCGGGUGCCAA
RNA 2: UGGAGUGUGACAAUGGUGUUUG
DNA 1: GATCGTCGGACTGTAGAACTC
DNA 2: TTGGCACCCGAGAATTCCA
modifications: constant regions annealed to DNA blockers; guide miR-122 5' phosphate
B11: ATATCCCA (ssRNA)
RNA 1: GAGUUCUACAGUCCGACGAUCCCAACAUAUCCCACACCUGGAAUUCUCGGGUGCCAA
RNA 2: UGGAGUGUGACAAUGGUGUUUG
DNA 1: GATCGTCGGACTGTAGAACTC
DNA 2: TTGGCACCCGAGAATTCCA
modifications: constant regions annealed to DNA blockers; guide miR-122 5' phosphate
B12: ACGCCCTA (ssRNA)
RNA 1: GAGUUCUACAGUCCGACGAUCCCAACACGCCCUACACCUGGAAUUCUCGGGUGCCAA
RNA 2: UGGAGUGUGACAAUGGUGUUUG
DNA 1: GATCGTCGGACTGTAGAACTC
DNA 2: TTGGCACCCGAGAATTCCA
modifications: constant regions annealed to DNA blockers; guide miR-122 5' phosphate
B13: ACGTCCTA (ssRNA)
RNA 1: GAGUUCUACAGUCCGACGAUCCCAACACGUCCUACACCUGGAAUUCUCGGGUGCCAA
RNA 2: UGGAGUGUGACAAUGGUGUUUG
DNA 1: GATCGTCGGACTGTAGAACTC
DNA 2: TTGGCACCCGAGAATTCCA
modifications: constant regions annealed to DNA blockers; guide miR-122 5' phosphate
B14: ACGTTTTA (ssRNA)
RNA 1: GAGUUCUACAGUCCGACGAUCCCAACACGUUUUACACCUGGAAUUCUCGGGUGCCAA
RNA 2: UGGAGUGUGACAAUGGUGUUUG
DNA 1: GATCGTCGGACTGTAGAACTC
DNA 2: TTGGCACCCGAGAATTCCA
modifications: constant regions annealed to DNA blockers; guide miR-122 5' phosphate
B15: ACACCTTG (ssRNA)
RNA 1: GAGUUCUACAGUCCGACGAUCCCAACACACCUUGCACCUGGAAUUCUCGGGUGCCAA
RNA 2: UGGAGUGUGACAAUGGUGUUUG
DNA 1: GATCGTCGGACTGTAGAACTC
DNA 2: TTGGCACCCGAGAATTCCA
modifications: constant regions annealed to DNA blockers; guide miR-122 5' phosphate
B16: GCGCCCCA (ssRNA)
RNA 1: GAGUUCUACAGUCCGACGAUCCCAACGCGCCCCACACCUGGAAUUCUCGGGUGCCAA
RNA 2: UGGAGUGUGACAAUGGUGUUUG
DNA 1: GATCGTCGGACTGTAGAACTC
DNA 2: TTGGCACCCGAGAATTCCA
modifications: constant regions annealed to DNA blockers; guide miR-122 5' phosphate
B17: GTGTCTTA (ssRNA)
RNA 1: GAGUUCUACAGUCCGACGAUCCCAACGUGUCUUACACCUGGAAUUCUCGGGUGCCAA
RNA 2: UGGAGUGUGACAAUGGUGUUUG
DNA 1: GATCGTCGGACTGTAGAACTC
DNA 2: TTGGCACCCGAGAATTCCA
modifications: constant regions annealed to DNA blockers; guide miR-122 5' phosphate
B18: ATGCCCCA (ssRNA)
RNA 1: GAGUUCUACAGUCCGACGAUCCCAACAUGCCCCACACCUGGAAUUCUCGGGUGCCAA
RNA 2: UGGAGUGUGACAAUGGUGUUUG
DNA 1: GATCGTCGGACTGTAGAACTC
DNA 2: TTGGCACCCGAGAATTCCA
modifications: constant regions annealed to DNA blockers; guide miR-122 5' phosphate
B19: GCGTTCCA (ssRNA)
RNA 1: GAGUUCUACAGUCCGACGAUCCCAACGCGUUCCACACCUGGAAUUCUCGGGUGCCAA
RNA 2: UGGAGUGUGACAAUGGUGUUUG
DNA 1: GATCGTCGGACTGTAGAACTC
DNA 2: TTGGCACCCGAGAATTCCA
modifications: constant regions annealed to DNA blockers; guide miR-122 5' phosphate
B20: GTATTCCG (ssRNA)
RNA 1: GAGUUCUACAGUCCGACGAUCCCAACGUAUUCCGCACCUGGAAUUCUCGGGUGCCAA
RNA 2: UGGAGUGUGACAAUGGUGUUUG
DNA 1: GATCGTCGGACTGTAGAACTC
DNA 2: TTGGCACCCGAGAATTCCA
modifications: constant regions annealed to DNA blockers; guide miR-122 5' phosphate

The binders below were run against AGO2 WT (phosphosite mutant background) (Homo sapiens, UniProt Q9UKV8 1-859, S387D;S824A;S828D;S831D;S834A) (assay: RNA Bind-n-Seq (nitrocellulose filter binding and sequencing); miR-122 guide loaded in AGO2; 60 min incubation; 30 mM Tris pH 8.0, 100 mM potassium acetate, 2 mM magnesium acetate, 0.5 mM TCEP, 0.005% NP-40, 0.01 mg/ml yeast tRNA; 3 nM AGO2-miR-122, 100 nM RNA library; 60; high values mean tight binding). Settings: protein: recombinant; tags: His6 (N-terminal, pFastBac HTA).
Outline: (§1)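 Fold enrichment is each target's read fraction divided by its read fraction in the input library. Sf9 insect cells expressed His-tagged AGO2 from baculovirus; the protein was loaded with a synthetic guide RNA and purified by Ni-NTA and a biotinylated capture oligo. The bound RNA was extracted, reverse-transcribed, barcode-amplified and sequenced on Illumina.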

AGO2 WT (phosphosite mutant background), sequence (Q9UKV8 whole entry S387D/S824A/S828D/S831D/S834A): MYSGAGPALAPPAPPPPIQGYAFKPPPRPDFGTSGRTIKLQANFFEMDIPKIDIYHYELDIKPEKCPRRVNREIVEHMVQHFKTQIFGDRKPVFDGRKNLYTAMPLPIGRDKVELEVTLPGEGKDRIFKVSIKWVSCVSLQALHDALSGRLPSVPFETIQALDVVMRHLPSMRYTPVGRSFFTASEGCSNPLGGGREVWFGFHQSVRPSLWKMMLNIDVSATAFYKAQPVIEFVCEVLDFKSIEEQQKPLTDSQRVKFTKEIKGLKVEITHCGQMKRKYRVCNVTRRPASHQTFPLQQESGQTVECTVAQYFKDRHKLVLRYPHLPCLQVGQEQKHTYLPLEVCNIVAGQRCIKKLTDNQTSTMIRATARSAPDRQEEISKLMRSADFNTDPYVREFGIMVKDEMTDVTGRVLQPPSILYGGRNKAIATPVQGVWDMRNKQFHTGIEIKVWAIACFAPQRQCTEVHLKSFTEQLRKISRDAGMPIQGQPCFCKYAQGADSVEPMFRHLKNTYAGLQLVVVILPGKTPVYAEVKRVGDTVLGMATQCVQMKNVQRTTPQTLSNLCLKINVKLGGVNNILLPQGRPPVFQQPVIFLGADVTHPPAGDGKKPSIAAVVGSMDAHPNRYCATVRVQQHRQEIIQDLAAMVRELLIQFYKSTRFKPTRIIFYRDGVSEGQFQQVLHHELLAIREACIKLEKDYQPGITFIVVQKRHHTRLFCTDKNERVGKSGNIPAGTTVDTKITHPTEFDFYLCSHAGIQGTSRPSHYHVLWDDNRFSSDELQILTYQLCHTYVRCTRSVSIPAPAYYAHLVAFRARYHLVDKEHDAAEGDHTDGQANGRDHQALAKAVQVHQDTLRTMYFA

Binder	binding signal
B1	1.32 fold enrichment over input
B2	0.123 fold enrichment over input
B3	0.122 fold enrichment over input
B4	0.126 fold enrichment over input
B5	0.132 fold enrichment over input
B6	0.12 fold enrichment over input
B7	0.123 fold enrichment over input
B8	0.933 fold enrichment over input
B9	0.13 fold enrichment over input
B10	0.123 fold enrichment over input

Each binder was assayed against AGO2 L192P (Homo sapiens, UniProt Q9UKV8 1-859, L192P;S387D;S824A;S828D;S831D;S834A) in the same assay as above. Settings: protein: recombinant; tags: His6 (N-terminal, pFastBac HTA).
Outline: as §1

AGO2 L192P, sequence (Q9UKV8 whole entry L192P/S387D/S824A/S828D/S831D/S834A): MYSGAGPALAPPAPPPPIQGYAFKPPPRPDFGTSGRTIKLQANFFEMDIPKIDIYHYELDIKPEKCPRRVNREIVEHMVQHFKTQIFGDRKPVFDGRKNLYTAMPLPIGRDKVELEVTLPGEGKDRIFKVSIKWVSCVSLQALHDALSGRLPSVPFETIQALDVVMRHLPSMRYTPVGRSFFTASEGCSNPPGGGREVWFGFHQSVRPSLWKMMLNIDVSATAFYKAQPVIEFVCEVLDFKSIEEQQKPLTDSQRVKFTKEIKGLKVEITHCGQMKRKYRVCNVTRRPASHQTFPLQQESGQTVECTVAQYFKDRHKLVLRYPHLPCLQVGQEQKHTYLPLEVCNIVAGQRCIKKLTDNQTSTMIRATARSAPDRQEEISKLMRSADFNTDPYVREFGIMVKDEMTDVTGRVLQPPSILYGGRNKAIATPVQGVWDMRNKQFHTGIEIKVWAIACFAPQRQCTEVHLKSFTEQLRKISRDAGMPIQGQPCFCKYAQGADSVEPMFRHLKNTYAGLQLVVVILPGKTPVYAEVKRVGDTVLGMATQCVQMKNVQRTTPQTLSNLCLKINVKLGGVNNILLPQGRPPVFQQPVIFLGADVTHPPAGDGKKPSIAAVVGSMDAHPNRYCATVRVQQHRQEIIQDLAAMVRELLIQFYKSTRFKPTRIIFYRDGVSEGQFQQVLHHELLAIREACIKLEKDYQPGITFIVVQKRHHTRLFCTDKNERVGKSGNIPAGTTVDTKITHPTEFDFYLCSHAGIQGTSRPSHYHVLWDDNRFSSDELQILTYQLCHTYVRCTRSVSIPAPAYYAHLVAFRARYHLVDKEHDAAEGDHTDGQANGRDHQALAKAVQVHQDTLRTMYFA

Binder	binding signal
B1	4.64 fold enrichment over input
B2	0.464 fold enrichment over input
B3	0.533 fold enrichment over input
B4	0.486 fold enrichment over input
B5	0.394 fold enrichment over input
B6	0.438 fold enrichment over input
B7	0.483 fold enrichment over input
B8	0.807 fold enrichment over input
B9	0.525 fold enrichment over input
B10	0.498 fold enrichment over input
B11	0.464 fold enrichment over input
B12	0.505 fold enrichment over input
B13	0.475 fold enrichment over input
B14	0.447 fold enrichment over input
B15	0.422 fold enrichment over input
B16	0.498 fold enrichment over input
B17	0.461 fold enrichment over input
B18	0.494 fold enrichment over input
B19	0.477 fold enrichment over input
B20	0.43 fold enrichment over input

What follows are binders tested against AGO2 A367P (Homo sapiens, UniProt Q9UKV8 1-859, A367P;S387D;S824A;S828D;S831D;S834A) in the same assay as above. Settings: protein: recombinant; tags: His6 (N-terminal, pFastBac HTA).
Outline: as §1

AGO2 A367P, sequence (Q9UKV8 whole entry A367P/S387D/S824A/S828D/S831D/S834A): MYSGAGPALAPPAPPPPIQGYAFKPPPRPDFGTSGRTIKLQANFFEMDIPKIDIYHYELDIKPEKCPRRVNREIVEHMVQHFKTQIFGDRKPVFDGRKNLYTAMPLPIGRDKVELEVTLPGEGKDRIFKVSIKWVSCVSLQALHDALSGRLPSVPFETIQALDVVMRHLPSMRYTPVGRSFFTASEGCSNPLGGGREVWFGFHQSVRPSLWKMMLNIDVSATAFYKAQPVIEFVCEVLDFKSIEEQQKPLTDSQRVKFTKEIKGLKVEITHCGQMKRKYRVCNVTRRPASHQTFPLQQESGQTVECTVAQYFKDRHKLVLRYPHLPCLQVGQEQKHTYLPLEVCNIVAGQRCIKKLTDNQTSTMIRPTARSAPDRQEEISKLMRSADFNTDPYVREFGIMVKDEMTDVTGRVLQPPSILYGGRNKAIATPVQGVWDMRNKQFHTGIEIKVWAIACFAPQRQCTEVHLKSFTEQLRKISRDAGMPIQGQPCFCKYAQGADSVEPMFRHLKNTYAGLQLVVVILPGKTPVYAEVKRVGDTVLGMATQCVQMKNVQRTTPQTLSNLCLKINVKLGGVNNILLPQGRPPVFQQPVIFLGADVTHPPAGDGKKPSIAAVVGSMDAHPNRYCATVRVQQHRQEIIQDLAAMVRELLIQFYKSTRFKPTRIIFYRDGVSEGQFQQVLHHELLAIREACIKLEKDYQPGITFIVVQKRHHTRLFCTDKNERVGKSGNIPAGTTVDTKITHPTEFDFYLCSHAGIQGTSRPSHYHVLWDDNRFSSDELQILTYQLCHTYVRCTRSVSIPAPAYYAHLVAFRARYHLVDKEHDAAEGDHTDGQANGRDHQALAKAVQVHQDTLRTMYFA

Binder	binding signal
B1	6.04 fold enrichment over input
B2	0.227 fold enrichment over input
B3	0.232 fold enrichment over input
B4	0.222 fold enrichment over input
B5	0.169 fold enrichment over input
B6	0.18 fold enrichment over input
B7	0.182 fold enrichment over input
B8	0.794 fold enrichment over input
B9	0.269 fold enrichment over input
B10	0.238 fold enrichment over input
B11	0.195 fold enrichment over input
B12	0.194 fold enrichment over input
B13	0.205 fold enrichment over input
B14	0.21 fold enrichment over input
B15	0.169 fold enrichment over input
B16	0.192 fold enrichment over input
B17	0.173 fold enrichment over input
B18	0.191 fold enrichment over input
B19	0.187 fold enrichment over input
B20	0.158 fold enrichment over input

What follows are binders tested against AGO2 T357M (Homo sapiens, UniProt Q9UKV8 1-859, T357M;S387D;S824A;S828D;S831D;S834A) in the same assay as above. Settings: protein: recombinant; tags: His6 (N-terminal, pFastBac HTA).
Outline: as §1

AGO2 T357M, sequence (Q9UKV8 whole entry T357M/S387D/S824A/S828D/S831D/S834A): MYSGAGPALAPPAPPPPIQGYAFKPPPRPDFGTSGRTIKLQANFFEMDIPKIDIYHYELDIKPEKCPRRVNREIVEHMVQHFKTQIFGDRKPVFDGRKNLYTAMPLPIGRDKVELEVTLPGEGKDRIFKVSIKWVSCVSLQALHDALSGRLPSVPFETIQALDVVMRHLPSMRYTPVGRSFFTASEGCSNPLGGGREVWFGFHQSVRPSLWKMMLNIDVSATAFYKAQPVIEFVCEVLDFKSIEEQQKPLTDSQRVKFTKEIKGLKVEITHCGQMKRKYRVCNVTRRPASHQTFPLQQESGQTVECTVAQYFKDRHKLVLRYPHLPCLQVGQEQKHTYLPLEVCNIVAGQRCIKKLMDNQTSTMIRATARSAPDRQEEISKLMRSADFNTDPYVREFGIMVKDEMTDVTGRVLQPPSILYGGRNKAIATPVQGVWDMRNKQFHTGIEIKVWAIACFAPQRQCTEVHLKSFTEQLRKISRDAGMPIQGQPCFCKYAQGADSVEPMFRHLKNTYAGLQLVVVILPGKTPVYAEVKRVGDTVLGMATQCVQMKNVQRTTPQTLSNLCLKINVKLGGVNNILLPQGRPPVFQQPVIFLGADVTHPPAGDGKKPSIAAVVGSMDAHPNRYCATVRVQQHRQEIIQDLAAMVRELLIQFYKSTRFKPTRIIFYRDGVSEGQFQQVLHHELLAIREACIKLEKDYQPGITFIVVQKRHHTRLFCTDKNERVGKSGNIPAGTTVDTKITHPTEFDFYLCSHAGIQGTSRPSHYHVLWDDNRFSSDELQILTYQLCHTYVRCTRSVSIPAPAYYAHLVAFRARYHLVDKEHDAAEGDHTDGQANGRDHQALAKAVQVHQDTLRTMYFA

Binder	binding signal
B1	1.16 fold enrichment over input
B2	0.677 fold enrichment over input
B3	0.687 fold enrichment over input
B4	0.585 fold enrichment over input
B5	0.539 fold enrichment over input
B6	0.745 fold enrichment over input
B7	0.67 fold enrichment over input
B8	0.868 fold enrichment over input
B9	0.643 fold enrichment over input
B10	0.703 fold enrichment over input
B11	0.568 fold enrichment over input
B12	0.681 fold enrichment over input
B13	0.603 fold enrichment over input
B14	0.571 fold enrichment over input
B15	0.452 fold enrichment over input
B16	0.741 fold enrichment over input
B17	0.599 fold enrichment over input
B18	0.652 fold enrichment over input
B19	0.592 fold enrichment over input
B20	0.624 fold enrichment over input

These binders were tested against AGO2 F182del (Homo sapiens, UniProt Q9UKV8 1-859, S387D;S824A;S828D;S831D;S834A;del182-182) in the same assay as above. Settings: protein: recombinant; tags: His6 (N-terminal, pFastBac HTA).
Outline: as §1

AGO2 F182del, sequence (Q9UKV8 other isoform, or with tags, fused parts or gaps S387D;S824A;S828D;S831D;S834A;del182-182): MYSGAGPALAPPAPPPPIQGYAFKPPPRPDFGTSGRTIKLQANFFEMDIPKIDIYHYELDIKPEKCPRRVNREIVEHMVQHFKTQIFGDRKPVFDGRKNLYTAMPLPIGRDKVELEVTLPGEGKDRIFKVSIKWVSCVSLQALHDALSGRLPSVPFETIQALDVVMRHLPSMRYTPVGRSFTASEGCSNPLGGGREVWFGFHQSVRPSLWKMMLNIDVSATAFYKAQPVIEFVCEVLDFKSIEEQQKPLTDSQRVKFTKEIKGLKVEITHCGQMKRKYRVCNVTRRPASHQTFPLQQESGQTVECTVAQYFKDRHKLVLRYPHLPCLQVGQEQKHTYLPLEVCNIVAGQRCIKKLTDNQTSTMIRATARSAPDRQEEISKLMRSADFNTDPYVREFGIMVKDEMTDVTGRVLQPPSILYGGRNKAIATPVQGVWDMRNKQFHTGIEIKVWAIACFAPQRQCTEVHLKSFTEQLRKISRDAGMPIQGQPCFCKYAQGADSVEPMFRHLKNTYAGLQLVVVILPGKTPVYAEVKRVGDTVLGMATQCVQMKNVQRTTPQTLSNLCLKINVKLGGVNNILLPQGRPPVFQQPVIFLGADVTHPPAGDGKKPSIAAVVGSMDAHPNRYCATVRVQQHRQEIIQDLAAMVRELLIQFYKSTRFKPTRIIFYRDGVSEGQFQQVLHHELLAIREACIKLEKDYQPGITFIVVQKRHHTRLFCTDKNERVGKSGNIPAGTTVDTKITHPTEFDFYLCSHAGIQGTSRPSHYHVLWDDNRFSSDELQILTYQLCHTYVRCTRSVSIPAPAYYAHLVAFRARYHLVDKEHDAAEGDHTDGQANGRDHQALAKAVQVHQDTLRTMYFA

Binder	binding signal
B1	8.59 fold enrichment over input
B2	0.158 fold enrichment over input
B3	0.326 fold enrichment over input
B4	0.387 fold enrichment over input
B5	0.149 fold enrichment over input
B8	2.4 fold enrichment over input
B9	0.333 fold enrichment over input
B10	0.289 fold enrichment over input
B11	0.249 fold enrichment over input
B13	0.187 fold enrichment over input
B14	0.204 fold enrichment over input
B15	0.318 fold enrichment over input
B18	0.191 fold enrichment over input
B19	0.161 fold enrichment over input
